# Hits are enriched below; roughly 6.9% of the tested compounds scored in any of these assays.
# NS3h inh CB = blocks HCV NS3 helicase binding to DNA. inhibition, % at 100 µM. actives 1.6% (n = 16,000). NS3h Cy5-dT15 DNA binding, fluorescence polarization;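 active means inhibition above the average over every tested compound plus 3 SD, cut at about 40% in these data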
# Cy5 interf NS3h = counter-screen for HCV NS3 helicase inhibitors: fluorescence interference | Cy5-dT15 DNA with NS3h; actives lie on both sides; signal over control mean, under 1 quenches | fluorescence interference ratio at 100 µM | actives 6% (n = 16,000);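 active means compound fluorescence over control fluorescence at most 0.8, a quencher, or at least a set upper limit, an enhancer; inactive means ratio between 0.8 and the set upper limit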
# HCV NS3h conf = confirmation of hepatitis C virus NS3 helicase inhibitors | NS3h binding to Cy5-dT15 DNA, fluorescence polarization | actives 20% (n = 240) | inhibition, % at 100 µM | shares compounds with NS3h inh CB;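 active means percent inhibition of 50% or more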
# SSB-DNA FP CB = E. coli SSB-DNA binding inhibition, NS3h counter-screen | shares compounds with NS3h inh CB | E. coli SSB binding Cy5-dT15, fluorescence polarization | inhibition, % at 100 µM | actives 40% (n = 240);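 active means inhibition of at least 50%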;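 further: displacers lower Cy5 polarization so higher inhibition means more SSB displaced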
# Target sequence (P0AGE0 whole entry, looked up): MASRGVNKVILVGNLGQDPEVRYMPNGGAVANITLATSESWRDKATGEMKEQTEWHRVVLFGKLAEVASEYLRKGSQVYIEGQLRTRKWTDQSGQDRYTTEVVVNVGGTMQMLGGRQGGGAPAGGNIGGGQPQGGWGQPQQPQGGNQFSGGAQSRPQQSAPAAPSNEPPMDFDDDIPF
# Cy5 SSB fluor CB = Cy5 fluorescence interference in NS3h counter-screen; shares compounds with NS3h inh CB; Cy5-dT15/E. coli SSB fluorescence interference; actives lie on both sides; fluorescence interference ratio at 100 µM; actives 8% (n = 240); AID 720487;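 active means fluorescence interference ratio at or above 1.2, signal boosting, or at or below 0.8, signal quenching; inactive means ratio between 0.8 and 1.2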;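 further: ratio of compound well signal to mean negative control signal so 1 means no effect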
# Cy5 interf conf = Cy5 fluorescence interference, confirmation counter-screen; Cy5-dT15 DNA/NS3h fluorescence interference counterscreen; fluorescence interference ratio at 100 µM, hits read low; AID 720489; actives 44% (n = 240); shares compounds with NS3h inh CB;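 active means fluorescence interference ratio at or below 0.8 quencher or at or above a set limitenhancer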;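 further: ratio of compound fluorescence to mean of negative controls so 1 means no interference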
# * = called active by the depositor; x = no result given.
SMILES,NS3h inh CB,Cy5 interf NS3h,HCV NS3h conf,SSB-DNA FP CB,Cy5 SSB fluor CB,Cy5 interf conf
CC(=O)c1cccc(NC(=O)Nc2cccc(Cl)c2)c1,24,1.1,x,x,x,x
COc1cccc(N2C(=O)/C(=C/c3c(Cl)cccc3Cl)SC2=S)c1,9,1.1,x,x,x,x
O=[N+]([O-])c1ccc(N2CCOCC2)cc1NC1CC1,7,0.87,x,x,x,x
CC(Sc1nnc(-c2cccnc2)o1)C(=O)c1ccccc1 (stereo not given),2,1,x,x,x,x
Cc1ccc(N2C(=O)C(Cl)=C(N3CCOCC3)C2=O)c(C)c1,37,1.2,-4,-3,0.99,0.76*
COC(=O)C(=C/C(C)=C/N1CCOCC1)C(=O)OC,-1,1,x,x,x,x
COc1cc(/C=C2\C(=O)NC(=O)N(c3cc(C)cc(C)c3)C2=O)cc([N+](=O)[O-])c1O,60*,1.1,16,51*,0.85,0.74*
CCc1cccc(NC2(c3ccccc3)C(=O)c3ccccc3C2=O)c1,69*,0.76*,11,17,0.93,0.94
CCOC(=O)c1c(NC(=O)/C=C/c2ccc(C)o2)sc(C)c1C,61*,0.99,2,3,0.97,0.74*
CC(=O)c1cccc(NC2=C(Cl)C(=O)c3c(Cl)c(Cl)c(Cl)c(Cl)c32)c1,-7,0.89,x,x,x,x
CCc1ccc(NC(=O)c2ccc(C)c([N+](=O)[O-])c2)cc1,-5,1,x,x,x,x
Cc1ccc(NC(=O)CN(c2cc(Cl)cc(Cl)c2)S(C)(=O)=O)cc1,7,0.99,x,x,x,x
CC(NS(=O)(=O)c1ccc(Cl)cc1)C1C2CC3CC(C2)CC1C3 (stereo not given),10,0.96,x,x,x,x
CCOc1ccc(/C=N/NC(=O)c2cncc(Br)c2)cc1,58*,0.8*,2,5,0.96,0.95
